Results taken from PubChem BioAssay (NCATS).
The other results are listed elsewhere or left out. A call without a number means that no potency is given here. Results filed as inconclusive are left out. Calls of active or inactive are those of the source. The call rests on the fitted dose curve; in most records, active means well fitted inhibition curve with a large enough effect; inconclusive means small, poorly fitted or top-dose-only effect; inactive means no such curve, though single readings can be large or run the other way.
Potency means the concentration at half of the fitted maximal effect.

Test: qHTS for Inhibitors of WRN Helicase: Thiazole Orange DNA Binding Counterscreen (AID 720499);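 further: drop in dye fluorescence marks compound binding to DNA; nearly all actives have a fitted effect of over 60% in size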
Settings: thiazole orange DNA binding displacement, fluorescence; series mostly up to 57.1 µM
Excerpt: Inhibition of DNA repair is proposed as a strategy for combating cancer. Synthetic lethality is an approach that exploits preexisting DNA repair deficiencies in certain tumors to develop inhibitors of DNA repair pathways that compensate for the tumor-associated DNA repair deficiency. Because helicases play critical roles in the DNA damage response and in DNA repair, particularly in actively dividing and replicating cells, characterization of synthetic lethal relationships of DNA helicases may be of value in developing improved anticancer treatment strategies; moreover, small molecules that specifically target a given DNA helicase may be useful for understanding its role in cellular nucleic acid metabolism. The goal of this project is to identify small molecule, non-covalent chemical inhibitors of the Werner syndrome (WS) helicase (WRN), which plays an important role in cell proliferation, the replication stress response, and DNA repair. […] The WRN gene product that is defective in the chromosomal instability disorder has DNA helicase and exonuclease activities and interacts with a number of nuclear proteins to maintain genomic stability.
A 1536-well format, fluorescence based, high-throughput screen (AID 651768) has been developed in collaboration with the Brosh Laboratory at the National Institute of Aging (NIA) to screen for inhibitors of the WRN. The Thiazole Orange (ThO) DNA binding (TO-binding) is used to eliminate inhibitors that operate via nonspecific DNA binding. This displacement assay is miniaturized for a 1536-well format and utilizes a ThO dye bound to unlabeled DNA. Inactivation or no significant activity is the desired outcome for this assay.
NIH Chemical Genomics Center [NCGC]
NIH Molecular Libraries Probe Centers Network [MLPCN]
Assay Submitter (PI): Robert Brosh, National Institute of Aging
Compounds were added to a 4 uL mixture of 50 nM DNA and 100 nM ThO via pintool transfer. The fluorescence signal (excitation 480 nm, emission 530 nm) was measured after 15 min incubation at room temperature using the ViewLux CCD imager.
With `N#C/C(=C\C1=C(N2CCOCC2)C(=C\c2ccccc2)/CC1)C(=O)Nc1ccccc1F` the Potency was “inactive”. In the case of `CCOc1ccccc1C(=O)NCc1ccco1`, the Potency is reported as “inactive”. With `COc1ccc(Cl)cc1NC(=O)CCS(=O)(=O)c1ccc(Br)cc1` the Potency was “inactive”. In the case of `O=C(Nc1ccccc1)c1nnsc1S(=O)(=O)c1ccc(Cl)cc1`, the Potency is reported as “inactive”. With `CC(=O)N(C1=C(Cl)C(=O)c2ccccc2C1=O)c1ccc(C(=O)O)cc1` the Potency was “inactive”. In the case of `COc1ccc(Cl)cc1-c1cc(C(=O)Nc2cc(OC)c(OC)c(OC)c2)[nH]n1`, the Potency is reported as “inactive”. In the case of `Cc1ccc(-c2nc(SCc3ccc(Br)cc3)n3[nH]c(=O)cc3n2)cc1`, the Potency is reported as “inactive”. In the case of `COc1cccc2c1C(=O)c1c(O)c3c(c(O)c1C2=O)CC(O)(C(C)=NNC(=O)c1ccc(Cl)c(Cl)c1)CC3OC1CC(N)C(O)C(C)O1` (stereo unspecified), the Potency is reported as “inactive”. For `CN1CCN(S(=O)(=O)c2cccc(C(=O)Nc3sccc3C#N)c2)CC1`, the Potency was “inactive”. For `Cc1c(CC(=O)N2CCN(C(=O)C3COc4ccccc4O3)CC2)c(=O)oc2c(O)c(O)ccc12` (stereo unspecified), the Potency was “inactive”. For `CCc1ccc2nc3sc(C(=O)Nc4nnc(CC)s4)c(N)c3cc2c1`, the Potency was “inactive”. With `CCN(CC)CCOc1ccc2c(c1)C(=NNC(=O)c1ccccn1)c1cc(OCCN(CC)CC)ccc1-2` the Potency was 2150 nM (active). With `CC1=NN(c2ccc(Cl)c(C(=O)O)c2)C(=O)/C1=C/c1ccc(-c2ccccc2[N+](=O)[O-])o1` the Potency was “inactive”. With `CN(C)c1nc(Nc2ccc(Cl)c(Cl)c2)nc(N(C)C)n1` the Potency was “inactive”. In the case of `O=c1[nH]c2ccccc2n2c(-c3ccccc3)nnc12`, the Potency is reported as “inactive”. With `COC(=O)/C=C\C(=O)Nc1cccc([N+](=O)[O-])c1` the Potency was “inactive”.
